# Source: paper PMC7862700, “An all-to-all approach to the identification of sequence-specific readers for epigenetic DNA modifications on cytosine”
# Experiments:
# Experiment in all cases: DAPPL (digital affinity profiling via proximity ligation, sequencing); 10 mM Tris-HCl pH 7.5, 50 mM NaCl, 1 mM DTT, 4% glycerol, room temperature, 30 min; GST-TFs on glutathione beads, 16-mer random dsDNA library, 0.1% formaldehyde crosslink after washing; high values mean tight binding
# FLI1 = target: T1, FLI1 (Homo sapiens, UniProt Q01543 1-452); details: protein: recombinant; tags: N-terminal GST; dsDNA, one strand shown
# T1 sequence: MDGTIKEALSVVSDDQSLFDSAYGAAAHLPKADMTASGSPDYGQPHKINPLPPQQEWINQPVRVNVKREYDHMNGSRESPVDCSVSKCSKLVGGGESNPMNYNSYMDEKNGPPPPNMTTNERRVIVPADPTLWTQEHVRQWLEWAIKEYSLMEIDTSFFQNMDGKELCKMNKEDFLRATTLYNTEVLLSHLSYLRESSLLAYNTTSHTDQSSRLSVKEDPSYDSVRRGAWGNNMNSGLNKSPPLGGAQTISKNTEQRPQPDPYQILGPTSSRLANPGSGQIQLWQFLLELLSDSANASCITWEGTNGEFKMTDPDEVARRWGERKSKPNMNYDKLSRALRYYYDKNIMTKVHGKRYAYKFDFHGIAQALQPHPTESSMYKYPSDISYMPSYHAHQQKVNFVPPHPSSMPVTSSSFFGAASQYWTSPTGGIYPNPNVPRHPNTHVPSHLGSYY
# Summary of the method: (§1)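 GST fusions of human transcription factors were expressed in yeast and captured with glutathione beads. Once given DNA barcodes and pooled alongside a tag-only sample, they were incubated for 30 min at room temperature with 200 nmole of a random double-stranded 16-mer DNA library in Tris/NaCl/DTT/glycerol buffer, then washed, crosslinked (0.1% formaldehyde), proximity-ligated, PCR-amplified and sequenced on an Illumina NextSeq500. The binding signal of each hexamer is its read frequency for a factor divided by its frequency for the tag-only sample.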
# ELK1 = target: T2, ELK1 (Homo sapiens, UniProt P19419 1-428); details: protein: recombinant; tags: N-terminal GST; dsDNA, one strand shown
# T2 sequence: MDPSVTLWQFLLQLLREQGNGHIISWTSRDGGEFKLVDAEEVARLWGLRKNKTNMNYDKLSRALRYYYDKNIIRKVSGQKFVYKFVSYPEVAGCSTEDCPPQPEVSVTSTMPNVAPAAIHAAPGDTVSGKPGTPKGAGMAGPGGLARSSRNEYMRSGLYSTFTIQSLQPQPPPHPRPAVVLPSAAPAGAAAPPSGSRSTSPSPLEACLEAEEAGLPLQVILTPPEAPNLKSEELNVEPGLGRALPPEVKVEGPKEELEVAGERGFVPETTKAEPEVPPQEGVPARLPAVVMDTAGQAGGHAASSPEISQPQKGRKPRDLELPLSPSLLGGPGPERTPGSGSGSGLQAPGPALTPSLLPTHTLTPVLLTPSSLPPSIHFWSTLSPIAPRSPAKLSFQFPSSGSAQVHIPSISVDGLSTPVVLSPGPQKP
# Summary of the method: as §1
# GABPA = target: T3, GABPA (Homo sapiens, UniProt Q06546 1-454); details: protein: recombinant; tags: N-terminal GST; dsDNA, one strand shown
# T3 sequence: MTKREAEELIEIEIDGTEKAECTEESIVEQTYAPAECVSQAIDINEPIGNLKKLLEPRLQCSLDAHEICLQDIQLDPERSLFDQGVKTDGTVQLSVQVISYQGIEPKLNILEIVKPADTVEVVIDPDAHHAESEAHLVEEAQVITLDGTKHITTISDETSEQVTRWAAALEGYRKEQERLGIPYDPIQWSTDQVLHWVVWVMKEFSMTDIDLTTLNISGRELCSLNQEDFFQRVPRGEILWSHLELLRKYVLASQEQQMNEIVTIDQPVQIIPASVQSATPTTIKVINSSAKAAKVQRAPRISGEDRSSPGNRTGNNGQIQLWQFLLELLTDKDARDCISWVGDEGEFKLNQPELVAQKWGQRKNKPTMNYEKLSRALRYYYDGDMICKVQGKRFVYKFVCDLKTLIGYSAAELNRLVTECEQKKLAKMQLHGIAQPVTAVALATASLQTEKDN
# Summary of the method: as §1
# ERG = target: T4, ERG (Homo sapiens, UniProt P11308 1-479); details: protein: recombinant; tags: N-terminal GST; dsDNA, one strand shown
# T4 sequence: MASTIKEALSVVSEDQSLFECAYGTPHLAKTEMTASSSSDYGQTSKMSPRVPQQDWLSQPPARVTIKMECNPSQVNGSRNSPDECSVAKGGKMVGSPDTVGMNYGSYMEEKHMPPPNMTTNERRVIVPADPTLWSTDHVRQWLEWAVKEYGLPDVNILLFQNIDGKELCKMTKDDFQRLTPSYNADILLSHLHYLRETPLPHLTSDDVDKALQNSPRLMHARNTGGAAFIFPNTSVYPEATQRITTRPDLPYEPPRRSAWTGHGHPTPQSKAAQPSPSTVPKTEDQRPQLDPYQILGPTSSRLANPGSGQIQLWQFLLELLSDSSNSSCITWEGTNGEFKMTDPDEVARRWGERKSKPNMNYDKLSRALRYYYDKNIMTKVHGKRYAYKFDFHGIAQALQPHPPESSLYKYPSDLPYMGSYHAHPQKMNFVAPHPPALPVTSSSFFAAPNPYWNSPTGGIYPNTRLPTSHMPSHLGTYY
# Summary of the method: as §1
# ELF1 = ELF1 (Homo sapiens, UniProt P32519 1-619); details: protein: recombinant; tags: N-terminal GST; dsDNA, one strand shown
# Summary of the method: as §1
# EHF = target: T5, EHF (Homo sapiens, UniProt Q9NZC4 1-300); details: protein: recombinant; tags: N-terminal GST; dsDNA, one strand shown
# T5 sequence: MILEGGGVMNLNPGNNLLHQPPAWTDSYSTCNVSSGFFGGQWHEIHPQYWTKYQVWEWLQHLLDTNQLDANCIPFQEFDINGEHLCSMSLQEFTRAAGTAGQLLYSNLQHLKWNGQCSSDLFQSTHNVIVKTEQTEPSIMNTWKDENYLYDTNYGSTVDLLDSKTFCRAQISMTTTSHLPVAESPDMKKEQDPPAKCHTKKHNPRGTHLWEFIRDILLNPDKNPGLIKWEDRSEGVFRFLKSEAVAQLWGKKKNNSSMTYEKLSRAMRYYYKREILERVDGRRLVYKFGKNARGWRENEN
# Summary of the method: as §1
# SPI1 = SPI1 (Homo sapiens, UniProt P17947 1-270); details: protein: recombinant; tags: N-terminal GST; dsDNA, one strand shown
# Summary of the method: as §1
# SPIB = SPIB (Homo sapiens, UniProt Q01892 1-262); details: protein: recombinant; tags: N-terminal GST; dsDNA, one strand shown
# Summary of the method: as §1
# ELK3 = target: T6, ELK3 (Homo sapiens, UniProt P41970 1-407); details: protein: recombinant; tags: N-terminal GST; dsDNA, one strand shown
# T6 sequence: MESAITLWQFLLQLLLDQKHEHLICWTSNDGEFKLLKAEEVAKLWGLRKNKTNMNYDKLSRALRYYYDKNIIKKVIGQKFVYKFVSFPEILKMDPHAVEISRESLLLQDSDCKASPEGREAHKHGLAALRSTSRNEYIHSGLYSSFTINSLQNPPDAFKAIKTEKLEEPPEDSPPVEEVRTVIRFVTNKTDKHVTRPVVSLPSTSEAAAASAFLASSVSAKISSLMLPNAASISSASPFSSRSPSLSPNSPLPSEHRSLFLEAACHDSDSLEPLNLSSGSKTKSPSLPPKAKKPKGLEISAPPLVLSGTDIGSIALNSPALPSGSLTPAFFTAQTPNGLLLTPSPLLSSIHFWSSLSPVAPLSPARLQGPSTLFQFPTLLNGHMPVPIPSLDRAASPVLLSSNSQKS
# Summary of the method: as §1
# FEV = target: T7, FEV (Homo sapiens, UniProt Q99581 1-238); details: protein: recombinant; tags: N-terminal GST; dsDNA, one strand shown
# T7 sequence: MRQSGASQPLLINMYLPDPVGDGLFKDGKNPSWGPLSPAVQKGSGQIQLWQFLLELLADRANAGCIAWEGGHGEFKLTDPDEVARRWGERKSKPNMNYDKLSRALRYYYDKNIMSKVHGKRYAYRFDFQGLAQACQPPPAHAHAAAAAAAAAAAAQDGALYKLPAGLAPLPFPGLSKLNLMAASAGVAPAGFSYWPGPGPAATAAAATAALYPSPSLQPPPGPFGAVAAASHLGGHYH
# Summary of the method: as §1
# ETV5 = ETV5 (Homo sapiens, UniProt P41161 1-510); details: protein: recombinant; tags: N-terminal GST; dsDNA, one strand shown
# Summary of the method: as §1
# HSF1 = HSF1 (Homo sapiens, UniProt Q00613 1-529); details: protein: recombinant; tags: N-terminal GST; chain copies: 3; dsDNA, one strand shown
# Summary of the method: as §1
# SPIC = target: T8, SPIC (Homo sapiens, UniProt Q8N5J4 1-248); details: protein: recombinant; tags: N-terminal GST; dsDNA, one strand shown
# T8 sequence: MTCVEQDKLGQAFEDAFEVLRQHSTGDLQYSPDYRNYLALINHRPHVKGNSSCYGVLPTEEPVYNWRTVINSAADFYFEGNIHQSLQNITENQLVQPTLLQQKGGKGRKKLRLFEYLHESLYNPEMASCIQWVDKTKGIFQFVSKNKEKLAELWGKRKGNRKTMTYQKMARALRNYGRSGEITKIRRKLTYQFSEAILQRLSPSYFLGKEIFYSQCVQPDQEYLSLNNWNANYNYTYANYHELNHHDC
# Summary of the method: as §1
# ELF4 = ELF4 (Homo sapiens, UniProt Q99607 1-663); details: protein: recombinant; tags: N-terminal GST; dsDNA, one strand shown
# Summary of the method: as §1
# ELK4 = target: T9, ELK4 (Homo sapiens, UniProt P28324-2 1-405); details: protein: recombinant; tags: N-terminal GST; dsDNA, one strand shown
# T9 sequence: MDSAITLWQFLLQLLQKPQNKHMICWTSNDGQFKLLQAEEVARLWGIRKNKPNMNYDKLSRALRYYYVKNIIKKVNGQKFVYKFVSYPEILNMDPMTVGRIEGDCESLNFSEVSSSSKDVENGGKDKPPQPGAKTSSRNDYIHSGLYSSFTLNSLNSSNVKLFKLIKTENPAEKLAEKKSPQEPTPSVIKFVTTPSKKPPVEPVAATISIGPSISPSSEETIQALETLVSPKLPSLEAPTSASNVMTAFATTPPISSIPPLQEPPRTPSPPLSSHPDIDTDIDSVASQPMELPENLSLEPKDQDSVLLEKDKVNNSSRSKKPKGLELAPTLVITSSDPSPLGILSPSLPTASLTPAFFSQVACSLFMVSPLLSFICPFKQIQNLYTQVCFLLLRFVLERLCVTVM
# Summary of the method: as §1
# ETV2 = target: T10, ETV2 (Homo sapiens, UniProt O00321 1-342); details: protein: recombinant; tags: N-terminal GST; dsDNA, one strand shown
# T10 sequence: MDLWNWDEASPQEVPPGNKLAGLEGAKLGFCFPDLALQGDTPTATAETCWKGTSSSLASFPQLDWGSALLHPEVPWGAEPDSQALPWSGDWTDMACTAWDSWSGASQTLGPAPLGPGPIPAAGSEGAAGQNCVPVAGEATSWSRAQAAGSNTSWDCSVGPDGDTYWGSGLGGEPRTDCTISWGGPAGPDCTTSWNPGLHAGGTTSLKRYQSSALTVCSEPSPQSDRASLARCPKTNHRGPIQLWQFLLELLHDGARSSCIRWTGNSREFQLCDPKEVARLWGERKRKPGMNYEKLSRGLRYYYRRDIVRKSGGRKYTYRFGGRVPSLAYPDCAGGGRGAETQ
# Summary of the method: as §1
# ELF3 = target: T11, ELF3 (Homo sapiens, UniProt P78545 1-371); details: protein: recombinant; tags: N-terminal GST; dsDNA, one strand shown
# T11 sequence: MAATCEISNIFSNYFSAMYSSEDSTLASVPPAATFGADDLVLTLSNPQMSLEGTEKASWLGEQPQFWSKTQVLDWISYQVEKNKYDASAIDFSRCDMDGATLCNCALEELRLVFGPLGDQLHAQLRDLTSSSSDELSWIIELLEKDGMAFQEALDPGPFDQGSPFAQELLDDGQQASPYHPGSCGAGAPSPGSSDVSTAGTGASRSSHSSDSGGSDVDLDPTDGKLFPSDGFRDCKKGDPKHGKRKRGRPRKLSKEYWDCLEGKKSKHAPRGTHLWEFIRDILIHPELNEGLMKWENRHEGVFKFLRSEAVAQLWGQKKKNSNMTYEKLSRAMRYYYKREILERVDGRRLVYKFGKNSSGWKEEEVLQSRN
# Summary of the method: as §1
# CRX = CRX (Homo sapiens, UniProt O43186 1-299); details: protein: recombinant; tags: N-terminal GST; dsDNA, one strand shown
# Summary of the method: as §1
# ETV1 = ETV1 (Homo sapiens, UniProt P50549 1-477); details: protein: recombinant; tags: N-terminal GST; dsDNA, one strand shown
# Summary of the method: as §1
# Sequence of HSF1 (Q00613 whole entry): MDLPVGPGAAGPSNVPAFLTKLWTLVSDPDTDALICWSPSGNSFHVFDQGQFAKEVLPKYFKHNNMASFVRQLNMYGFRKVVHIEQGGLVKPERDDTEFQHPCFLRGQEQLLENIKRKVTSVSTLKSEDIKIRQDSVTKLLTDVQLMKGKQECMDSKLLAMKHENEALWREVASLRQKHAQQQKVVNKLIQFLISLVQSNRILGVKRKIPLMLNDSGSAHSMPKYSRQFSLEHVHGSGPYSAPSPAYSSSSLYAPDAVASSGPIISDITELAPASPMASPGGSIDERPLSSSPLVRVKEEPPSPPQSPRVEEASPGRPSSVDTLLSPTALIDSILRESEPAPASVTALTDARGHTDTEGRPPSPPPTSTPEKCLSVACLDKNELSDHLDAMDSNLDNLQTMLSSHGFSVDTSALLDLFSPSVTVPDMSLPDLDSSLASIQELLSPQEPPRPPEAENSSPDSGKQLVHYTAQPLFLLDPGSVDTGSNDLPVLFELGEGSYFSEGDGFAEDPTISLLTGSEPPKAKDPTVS
# Sequence of ELF1 (P32519 whole entry): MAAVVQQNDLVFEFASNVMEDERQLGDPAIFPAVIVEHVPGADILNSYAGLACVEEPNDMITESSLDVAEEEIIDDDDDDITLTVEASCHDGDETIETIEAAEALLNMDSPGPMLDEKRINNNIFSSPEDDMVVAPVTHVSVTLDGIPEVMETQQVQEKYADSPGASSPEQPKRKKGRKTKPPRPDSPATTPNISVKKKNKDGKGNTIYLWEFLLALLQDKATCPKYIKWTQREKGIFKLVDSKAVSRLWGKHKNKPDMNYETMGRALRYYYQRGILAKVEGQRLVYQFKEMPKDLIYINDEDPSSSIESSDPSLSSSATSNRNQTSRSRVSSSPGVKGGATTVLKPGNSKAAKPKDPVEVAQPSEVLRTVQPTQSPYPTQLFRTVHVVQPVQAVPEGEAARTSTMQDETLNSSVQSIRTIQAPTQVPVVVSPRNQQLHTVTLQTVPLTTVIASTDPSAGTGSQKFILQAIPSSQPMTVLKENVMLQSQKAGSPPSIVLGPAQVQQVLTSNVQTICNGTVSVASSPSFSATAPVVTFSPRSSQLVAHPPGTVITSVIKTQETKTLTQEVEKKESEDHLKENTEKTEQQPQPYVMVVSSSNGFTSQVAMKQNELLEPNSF
# Sequence of SPIB (Q01892 whole entry): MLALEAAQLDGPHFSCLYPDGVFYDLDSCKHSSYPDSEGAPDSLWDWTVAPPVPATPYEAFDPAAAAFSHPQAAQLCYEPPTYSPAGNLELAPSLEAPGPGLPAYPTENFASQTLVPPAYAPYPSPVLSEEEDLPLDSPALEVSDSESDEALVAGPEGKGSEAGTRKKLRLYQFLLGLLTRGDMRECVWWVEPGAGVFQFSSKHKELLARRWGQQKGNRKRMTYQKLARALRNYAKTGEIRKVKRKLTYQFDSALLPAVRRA
# Sequence of ELF4 (Q99607 whole entry): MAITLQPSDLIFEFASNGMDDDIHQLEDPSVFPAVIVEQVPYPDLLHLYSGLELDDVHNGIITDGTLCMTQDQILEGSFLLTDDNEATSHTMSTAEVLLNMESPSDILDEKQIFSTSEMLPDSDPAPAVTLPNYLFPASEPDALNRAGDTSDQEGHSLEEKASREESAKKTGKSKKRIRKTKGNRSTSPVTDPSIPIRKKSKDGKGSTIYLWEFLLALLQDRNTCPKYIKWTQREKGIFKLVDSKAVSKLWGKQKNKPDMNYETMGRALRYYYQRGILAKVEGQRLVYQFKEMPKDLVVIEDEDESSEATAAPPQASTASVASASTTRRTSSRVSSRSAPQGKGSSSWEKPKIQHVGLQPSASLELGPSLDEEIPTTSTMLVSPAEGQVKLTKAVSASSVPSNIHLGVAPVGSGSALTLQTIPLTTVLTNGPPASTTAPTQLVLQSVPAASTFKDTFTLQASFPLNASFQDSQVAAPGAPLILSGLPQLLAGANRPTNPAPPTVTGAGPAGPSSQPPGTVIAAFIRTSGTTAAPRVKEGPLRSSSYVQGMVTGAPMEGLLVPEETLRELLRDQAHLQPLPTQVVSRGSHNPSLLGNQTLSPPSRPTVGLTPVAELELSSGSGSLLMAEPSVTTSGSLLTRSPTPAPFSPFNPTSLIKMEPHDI
# Sequence of CRX (O43186 whole entry): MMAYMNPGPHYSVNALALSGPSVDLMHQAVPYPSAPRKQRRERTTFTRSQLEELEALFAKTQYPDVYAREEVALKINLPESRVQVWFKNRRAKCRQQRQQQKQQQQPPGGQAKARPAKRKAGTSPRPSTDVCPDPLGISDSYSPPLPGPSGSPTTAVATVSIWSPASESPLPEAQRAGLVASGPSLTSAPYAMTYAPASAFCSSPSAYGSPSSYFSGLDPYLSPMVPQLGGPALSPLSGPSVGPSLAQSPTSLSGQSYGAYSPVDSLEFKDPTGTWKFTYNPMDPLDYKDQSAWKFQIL
# Sequence of ETV1 (P50549 whole entry): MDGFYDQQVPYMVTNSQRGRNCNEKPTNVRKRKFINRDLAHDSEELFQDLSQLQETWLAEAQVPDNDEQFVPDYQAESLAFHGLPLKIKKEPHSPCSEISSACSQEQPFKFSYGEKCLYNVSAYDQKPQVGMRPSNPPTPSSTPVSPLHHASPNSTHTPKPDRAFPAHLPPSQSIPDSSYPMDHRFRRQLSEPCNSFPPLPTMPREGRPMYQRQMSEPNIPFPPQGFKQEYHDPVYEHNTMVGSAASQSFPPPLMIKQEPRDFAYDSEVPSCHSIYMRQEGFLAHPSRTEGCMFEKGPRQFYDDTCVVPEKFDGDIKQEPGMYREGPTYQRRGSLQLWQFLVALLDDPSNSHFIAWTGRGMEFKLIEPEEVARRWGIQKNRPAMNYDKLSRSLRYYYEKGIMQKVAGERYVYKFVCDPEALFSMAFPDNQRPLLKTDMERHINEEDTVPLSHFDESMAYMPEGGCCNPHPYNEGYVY
# Sequence of ETV5 (P41161 whole entry): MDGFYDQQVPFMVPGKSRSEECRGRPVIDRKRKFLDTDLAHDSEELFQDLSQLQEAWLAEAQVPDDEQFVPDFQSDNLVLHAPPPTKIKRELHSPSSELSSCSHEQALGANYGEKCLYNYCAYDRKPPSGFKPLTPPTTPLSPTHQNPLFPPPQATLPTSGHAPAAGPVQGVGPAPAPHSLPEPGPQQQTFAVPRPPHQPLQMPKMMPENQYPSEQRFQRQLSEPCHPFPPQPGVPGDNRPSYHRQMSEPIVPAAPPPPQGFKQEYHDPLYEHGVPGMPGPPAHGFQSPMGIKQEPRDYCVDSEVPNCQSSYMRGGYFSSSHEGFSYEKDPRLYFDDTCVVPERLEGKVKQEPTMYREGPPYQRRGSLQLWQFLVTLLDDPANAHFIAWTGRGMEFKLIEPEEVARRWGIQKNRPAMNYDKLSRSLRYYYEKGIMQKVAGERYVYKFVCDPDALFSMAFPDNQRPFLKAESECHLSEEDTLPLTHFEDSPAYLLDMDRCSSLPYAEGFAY
sequence,measurement,setting,value
CGAAGC,binding signal,FLI1,"1.39 fold enrichment (6-mer frequency, TF over GST control)"
same,binding signal,ELK1,"1.36 fold enrichment (6-mer frequency, TF over GST control)"
same,binding signal,GABPA,"1.36 fold enrichment (6-mer frequency, TF over GST control)"
same,binding signal,ERG,"1.23 fold enrichment (6-mer frequency, TF over GST control)"
same,binding signal,ELF1,"1.34 fold enrichment (6-mer frequency, TF over GST control)"
same,binding signal,EHF,"1.26 fold enrichment (6-mer frequency, TF over GST control)"
same,binding signal,SPI1,"1.2 fold enrichment (6-mer frequency, TF over GST control)"
same,binding signal,SPIB,"1.22 fold enrichment (6-mer frequency, TF over GST control)"
same,binding signal,ELK3,"1.49 fold enrichment (6-mer frequency, TF over GST control)"
same,binding signal,FEV,"1.23 fold enrichment (6-mer frequency, TF over GST control)"
same,binding signal,ETV5,"1.31 fold enrichment (6-mer frequency, TF over GST control)"
same,binding signal,HSF1,"1.64 fold enrichment (6-mer frequency, TF over GST control)"
same,binding signal,SPIC,"1.46 fold enrichment (6-mer frequency, TF over GST control)"
same,binding signal,ELF4,"1.44 fold enrichment (6-mer frequency, TF over GST control)"
same,binding signal,ELK4,"1.48 fold enrichment (6-mer frequency, TF over GST control)"
same,binding signal,ETV2,"1.3 fold enrichment (6-mer frequency, TF over GST control)"
same,binding signal,ELF3,"1.23 fold enrichment (6-mer frequency, TF over GST control)"
same,binding signal,CRX,"1.19 fold enrichment (6-mer frequency, TF over GST control)"
same,binding signal,ETV1,"1.29 fold enrichment (6-mer frequency, TF over GST control)"
